Consider 96 molecules from ChEMBL document CHEMBL3988442, “University of Dundee, Small-Polar-MMV Screening Library” (2021).

The whole screen tested about 48,000 compounds, of which about 13,000 (27%) showed an effect of 50% or more. Some of the results follow.

This assay deals with Wolbachia pipientis. As to the kind of experiment: Anti-Wolbachia Cell-Based Screen. The format is functional. The note with it: 5 µM. The arrangement: scale not given: in the data most compounds retested in dose-response had high values.
As for `O=C(Cc1cccc(O)c1)N1CCC2(CC1)c1ccccc1CC2O` (stereo unspecified), the “Percent Effect” value was -3.302%.
Next, `CC(C)(C)OC(=O)NCCC(=O)NCC(O)c1cccc(F)c1` (stereo unspecified): -4.021%; `c1ccc(-c2nnc(CNCC3CCCN3c3cccnn3)o2)cc1` (stereo unspecified): -18.66%.
Regarding `CN1CCC(N2CC[C@@H]3[C@@H](CCC(=O)N3CCC3=CCCCC3)C2)CC1`, the “Percent Effect” value was -18.13%.
Next, `Cc1nc(NC2CCS(=O)(=O)CC2)cc(C2CCCNC2)n1` (stereo unspecified): 5.772%; `CS(=O)(=O)NC[C@]12COC[C@H]1CN(C(=O)C1CCSCC1)C2`: 57.64%.
To `CC(=O)N1CCOC2(CCCN(C(=O)CCN3CCCCC3)C2)C1` (stereo unspecified) belongs -17.75%; to `Cc1nnc(N2C[C@H](OCCCn3cccn3)[C@H]3OCCC[C@H]32)s1`, 1.098%; to `Cn1cnnc1CN1CCC2(CCC(=O)N(Cc3ccccc3)C2)CC1`, -10.98%.
To `CCc1nc(CN2CCCC(N(C)CCc3cccs3)C2)no1` (stereo unspecified) belongs 105.7%; to `CNC(=O)c1cccc(C2CNCCN2C(=O)C2CCNCC2)c1` (stereo unspecified), 105.9%.
For `Cc1cccc(CN2C(=O)CC[C@@H]3[C@H]2CCN3Cc2cccnc2)n1.O=C(O)C(F)(F)F.O=C(O)C(F)(F)F.O=C(O)C(F)(F)F`, the “Percent Effect” value was determined as -1.034%.
To `Cl.O=C(C1CCCC1)N1C[C@@H](c2ccsc2)[C@@H]2CN(C3CCCC3)CC[C@@H]21` belongs 194.4%; to `CS(=O)(=O)N1CCO[C@@H]2CN(C(=O)Cc3cccs3)CC[C@@H]2C1`, 99.33%; to `COc1ccccc1C1(CNc2ncc(S(N)(=O)=O)s2)CC1`, -5.545%.
Next, `CSCC(=O)N[C@H]1CN(CC2CCOCC2)C[C@@H]1c1ccccc1`: 6.905%; `CCc1cnc(N)nc1NCc1ccc(OC)c(OC)c1`: -14.4%; `Cc1cc(C)n(CC2CCCN2C(=O)c2nccc3ccccc23)n1` (stereo unspecified): 117.1%.
As to `CCOc1cc2c(cc1CN1CCC3(CC1)CNC(=O)C3)CCC2`, the “Percent Effect” value is listed as 89%.
To `CNC(=O)c1cc(-c2ccccc2OC)[nH]n1` belongs 118.3%; to `CNC(=O)[C@@H](c1ccccc1OC)N1CCC[C@H]1C(=O)NC1CC1.Cl`, -3.931%; to `c1cncc(CN2CCC(NCCc3ccc4c(c3)CCO4)CC2)c1`, 11.75%.
To `Cn1ccc(CN2CCCC23CCN(Cc2cccc(F)c2)CC3)n1.O=C(O)C(F)(F)F.O=C(O)C(F)(F)F` belongs 121.8%; to `CCC(CC)c1cc(C(=O)N2CCCC(n3cncn3)C2)on1` (stereo unspecified), -3.018%; to `Nc1cc2c(nn1)CCN(C(=O)c1ccc(-c3ccco3)[nH]c1=O)C2`, 1.419%.
To `Cc1ccc([C@]2(O)CC[C@H]3CN(Cc4cc(C)c(O)c(C)c4)C[C@H]32)nc1.O=C(O)CC(O)(CC(=O)O)C(=O)O` belongs -15.37%.
Take `Cc1noc(CN(Cc2cccs2)C2CCS(=O)(=O)C2)n1` (stereo unspecified): the “Percent Effect” value was found to be 99.33%.
To `CC(C)N(Cc1ccc(C(F)(F)F)nc1)Cc1cnn(C)c1` belongs 15.8%.
`Clc1ccc2oc(C3CCN(Cc4cccnc4)CC3)nc2c1`: the “Percent Effect” value is listed as -21.47%.
To `CCN1CCCC(c2c(-c3ccccc3)ncn2CC(N)=O)C1` (stereo unspecified) belongs 0.7504%.
Next, `CSCC(=O)N1CCCN(c2ccccc2C)CC1`: 124.1%; `Cc1ccc(CNC(=O)CCC(=O)NCCC(C)C)o1`: -4.384%.
As to `CN1CCCC2(CCN(c3cccc(C(F)(F)F)n3)C2)C1=O` (stereo unspecified), the “Percent Effect” value is -13.28%.
Next, `CCS(=O)(=O)N1CCN(C(=O)c2ccc(Cn3cc(Br)cn3)cc2)CC1`: -241.9%; `Cc1ncc(CN(C)CCO)c2cc(C(=O)c3ccc(Br)cc3)oc12.Cl`: 142.2%; `CN(Cc1cc(-c2ccccc2)no1)Cc1nccn1C`: 8.065%.
To `CC(=O)NC1CCCN(c2ccc(C#N)cc2C(F)(F)F)C1` (stereo unspecified) belongs 47.21%; to `COc1cc(C(C)NCc2ncccc2C)ccc1SC(F)F` (stereo unspecified), -24.97%.
To `CN(C)CC(=O)N1C[C@H]2CCC[C@@]2(COc2ccccn2)C1.O=C(O)C(F)(F)F` belongs -2.413%.
With `CC(C)(C)c1coc([C@@H]2COCCN2Cc2ccccc2)n1`, the “Percent Effect” value is reported as -6.681%.
Next, `Cn1cccc1C(=O)N1CCC2(CC1)c1nc[nH]c1CCN2S(C)(=O)=O`: -21.07%; `COCCc1noc(CN2CCCC2c2c(C)nn(C)c2C)n1` (stereo unspecified): 1.097%; `O=C(NCCN1CCOCC1)C(OC1CCCC1)c1ccccc1` (stereo unspecified): 1.172%.
`COC(=O)CCCC(=O)N(C)CC1Cc2ccccc2CN1C` (stereo unspecified): the “Percent Effect” value is on record as -6.642%.
To `COC(=O)CN(Cc1ccccc1C)C(=O)COCC1CC1` belongs 5.451%; to `CCc1cnc(N)nc1N1CCCC2(CCOCC2)C1`, 7.215%.
To `O=C(c1ccno1)N1CC2(CCC(C(=O)N3CCCC3)O2)C1` (stereo unspecified) belongs 1.973%; to `Cc1cnc(N2CCC(c3ccncc3)CC2)nc1-c1ccnn1C`, -32.29%.
To `Cc1ccc(N2CCCC3(COCCN(c4cnccn4)C3)C2)nn1` (stereo unspecified) belongs 122.4%.
For `CN(CCC(F)(F)F)c1nc2ccccc2c(=O)[nH]1`, the “Percent Effect” value is -5.931%.
Next, `Cc1nc2c(c(NCC(c3ccccc3C)N(C)C)n1)CCNC2` (stereo unspecified): 96.84%.
Next, `Cc1cccc(N2CCC3(CCCN3Cc3cnn(C)c3C)CC2)n1`: 9.163%; `COc1cc(-c2nc3c([nH]2)CCCNC3=O)ccc1O`: 101.7%.
For the molecule `Cc1nc(N2CCOCC2)nc(C)c1NS(=O)(=O)c1ccccc1`, the “Percent Effect” value was 4.303%.
As to `COc1ccccc1OCC(=O)NCc1ncc(C)c(OC)c1C`, the “Percent Effect” value was 12.71%.
To `Cc1nonc1CN(C)c1nc(-c2cccnc2)nc2c1CCNC2` belongs 3.087%.
As to `CS(=O)(=O)c1cccc(S(=O)(=O)NC(=O)CC2CCCCC2)c1`, the “Percent Effect” value is -9.509%.
To `NC(=O)C1CCCN1Cc1cccc(NC(=O)c2ccsc2)c1` (stereo unspecified) belongs 23.54%; to `CN1CCN(Cc2cnc3n2CCN(C(=O)c2cnccn2)C3)CC1`, -7.558%; to `O=C(O)C(F)(F)F.O=C(c1cnccn1)N1C[C@@H]2CCN(c3cccnc3)C[C@@H]2C1`, -9.697%.
Next, `O=C(Cc1ccccc1C(F)(F)F)N1CCC2(CC1)OCCCC2O` (stereo unspecified): 121.4%; `Cc1nnc(CN(Cc2ccc3c(c2)OCO3)C2CCC(C)CC2)o1` (stereo unspecified): 119.4%; `Cc1cc(NC(=O)NCC(O)c2ccc(Cl)cc2Cl)n(C)n1` (stereo unspecified): 1.838%.
Next, `CCOc1ccc(N(C)S(=O)(=O)c2c[nH]c(C(C)C)n2)cc1`: -17.69%; `CCN1CCc2[nH]cnc2C12CCN(c1ncc(C(=O)O)cc1Cl)CC2`: 3.404%; `O=C1CC2(CCN(C(=O)c3ccccn3)CC2)Oc2c(Br)cc(Br)cc21`: 106.1%.
Consider `CN(C)C(=O)CCNC(=O)NCc1ccc(Br)cc1Cl`, for which the “Percent Effect” value is 9.255%.
Next, `CCn1ncc2c1NC(=O)C(C#N)C21CCCC1` (stereo unspecified): 21.97%; `Fc1cnc(N2CCC3(CC2)CC(OCc2cccnc2)CO3)nc1.O=C(O)C(F)(F)F.O=C(O)C(F)(F)F` (stereo unspecified): -2.608%.
In the case of `N#Cc1cccc(CN2C[C@H](OCC3CCOCC3)[C@H]3COC[C@H]32)c1.O=C(O)C(F)(F)F`, the “Percent Effect” value is -3.694%.
Next, `O=C(O)C(F)(F)F.O=C(O)C(F)(F)F.O=c1ccc2c(n1Cc1cccnc1)CCN(Cc1ccoc1)CC2`: 110%; `Cc1ccc(NC(=O)C2CSCN2C(=O)c2cnn(C)c2)c(C)c1` (stereo unspecified): -7.721%.
To `CN(C)CC(=O)N1CCC2(CC1)COCCN(c1ncccn1)C2` belongs 104.4%; to `CC1CCN(C(=O)CN2CCC(c3n[nH]c(C4CC4)n3)CC2)CC1`, -23.79%.
Next, `CCN(Cc1noc(C2CCC2)n1)C(=O)c1cnc2ccccc2c1`: 94.43%; `COc1ccccc1OCc1nc2cc3c(cc2c(=O)o1)OCCCO3`: -14.32%; `CSC(C)C(=O)N(C)C1CCN(c2ccc(Cl)cc2)CC1` (stereo unspecified): -5.322%.
Take `Cc1c[nH]c(CN2CCOC(c3ccc(Cl)cc3)C2)c(C)c1=O` (stereo unspecified): the “Percent Effect” value is 100.9%.
`CCCC(=O)N1CC[C@@H]2[C@H](CC1)N(Cc1cccc(C)n1)CCS2(=O)=O.O=C(O)C(F)(F)F`: the “Percent Effect” value is 0.2499%.
For the molecule `COc1cc(CO)c(OC)c2c1OCO2`, the “Percent Effect” value was 0.3319%.
Next, `CC(C)c1nc2oc(C(=O)N3CCOCC3)c(N)c2c2c1CCCC2`: 100.5%.
Next, `O=S(=O)(C1CC1)N1CCO[C@H]2[C@H](OCC3CCCC3)CC[C@@H]21`: -8.752%; `CCN1CC2(CCN(C(=O)C3CSC(C)(C)C(=O)N3)CC2)CC1=O` (stereo unspecified): -12.94%.
On to `C[C@@H]1CN(C(=O)CCN2CCCC2)CC[C@@]1(O)C1CCOCC1`, for which the “Percent Effect” value was 18.72%.
To `COCCN1C[C@H]2CCN(C(C)=O)CC[C@H]2S1(=O)=O` belongs -12.61%.
Turning to `Cc1occc1C(=O)N1CCO[C@H]2[C@H](OCc3ccccn3)CC[C@@H]21.O=C(O)C(F)(F)F`, the “Percent Effect” value is on record as -3.941%.
Next, `COC[C@@H]1CCC[C@@]12CN(C(=O)C1CCOCC1)CCO2`: 108.7%.
To `CC(=O)N1CCO[C@@H]2CN(S(=O)(=O)C3CC3)C[C@@H]2C1` belongs 90.6%.
To `CCOC1COC2(CCN(CC3CCOCC3)CC2)C1.O=C(O)C(F)(F)F` (stereo unspecified) belongs 102.9%; to `CCOCCC(=O)N(C)CC1Cc2ccccc2CN1C` (stereo unspecified), 13.82%.
Take `Cc1cc(C)c2nc(CN[C@H]3CCCNC3)cc(O)c2c1`: the “Percent Effect” value is reported as 1.45%.
To `COc1cccc2c1OCC(NC(=O)NCCc1ccccn1)C2` (stereo unspecified) belongs 120.5%.
With `Cc1cnn(CCNCC(=O)NC2(C#N)CCCC2)c1`, the “Percent Effect” value stood at 1.433%.
Next, `CO[C@@H]1CCN(C(=O)Cc2ccc(F)cc2)[C@@H]1Cc1cccnc1.O=C(O)C(F)(F)F`: 111.8%; `CCN(C)C[C@@H]1CN(Cc2cccc(Cl)c2)C[C@@H]1CO`: -21.33%.
To `Oc1ccc(-c2c(-c3ccccc3)ncn2C[C@H]2CCCN2)cc1` belongs -6.352%.
